Compound activity (PubChem BioAssay)
Most compounds without a hit are left out; they make up all but 5.3% or so of the library.
Vaccinia mCherry: vaccinia inhibition (mCherry reporter). Vaccinia virus mCherry reporter infection, fluorescence. Potency, µM (series often up to 36.5 µM), inactives show at the top dose activity change, negative = inhibition, hits mostly inhibitors. 310,000 compounds, 0.63% hits; calls by dose curve; tested in A549 cells; note: nearly all actives have a fitted effect of over 35% in size
MARV entry inh: blocks Marburg virus binding to or entry into cells; Marburg virus pseudotyped entry inhibition, cell reporter; 300,000 compounds, 1.8% hits; Potency, µM (top dose mostly 37.8 µM), without a hit: top-dose activity change, negative = inhibition, usual class: inhibitors; AID 540276; calls by dose curve; tested in HEK293 cells
HCV inh: HCV inhibition; Potency, µM (top dose mostly 41.8 µM), inactives show at the top dose activity change, negative = inhibition, usual class: inhibitors; 340,000 compounds, 3.4% hits; AID 651820; Huh7.5.1 HCVcc-Cre infection, luciferase reporter, 44 h; active = well fitted inhibition curve with a large enough effect; inconclusive = small, poorly fitted or top-dose-only effect, or another doubt; inactive = no such curve, though single readings can be large or run the other way
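Infectious HCVcc-Cre (~0.5 moi) was added to cells just after compound, with cells seeded 4 h earlier at 1,000 per well. Luciferase activity after 44 h culture reported infection; substrate was incubated 15 min at room temperature before reading.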
VACV Venus inh: inhibitors of vaccinia virus (Venus reporter). Potency, µM (doses to about 36.5 µM), inactives show at the top dose activity change, negative = inhibition, usual class: inhibitors. Vaccinia virus Venus reporter expression, fluorescence. 330,000 compounds, 0.46% hits; calls by dose curve; tested in A549 cells; note: nearly all actives have a fitted effect of over 30% in size
LASV entry inh: blocks Lassa virus binding to or entry into cells; AID 540256; Lassa virus pseudotype entry inhibition, cell reporter; 300,000 compounds, 1.2% hits; Potency, µM (highest dose often 37.9 µM), for inactives: at the highest dose activity change, negative = inhibition, usual class: inhibitors; calls by dose curve; tested in HEK293 cells; note: nearly all actives have a fitted effect of over 50% in size
FMDV antiviral: blocks foot and mouth disease virus | FMDV antiviral cell-based qHTS | Potency, µM (highest dose often 57.9 µM), without a hit: top-dose activity change, negative = inhibition, most hits filed as inhibitors | 410,000 compounds, 1.2% hits; calls by dose curve; tested in HEK293T cells; note: read-out not given here; nearly all actives have a fitted effect of over 45% in size
The depositor's hits bear a star; i = inactive; ? = inconclusive; . = no result given; [ ] = another dose, or the depositor's remark. % is set by controls: 0 for no effect and ±100 for the full control effect; potency is the fitted concentration of half-maximal effect.

SMILES	Vaccinia mCherry	MARV entry inh	HCV inh	VACV Venus inh	LASV entry inh	FMDV antiviral
O=C(CCNC(=O)c1ccc(Br)cc1)NC1CCCc2ccccc21 (stereo not given)	?	2.2µM*	-22%	11%	7.1µM*	-6%
Cc1ccc(S(=O)(=O)NCc2ccc(C(=O)N3CCN(c4ccc([N+](=O)[O-])cc4)CC3)cc2)cc1	.	.	4µM*	.	.	?
Cc1c(C(=O)NCc2ccccc2Br)oc2c1-c1[nH]ncc1CC2	-7%	?	.	-9%	4%[46.1 µM]	7%
Cc1nc2ncnn2c(N2CCCC(C(=O)Nc3ccc4c(c3)CCC4)C2)c1C (stereo not given)	.	?	10µM*	.	?	25µM*
CCCCCCCCn1sccc1=O	-12%	.	?	-15%	.	28µM*
CN(C)CCn1c(=O)n(Cc2ccco2)c(=O)c2c3c(sc21)CCCCC3	.	?	?	.	-2%	-16%
O=C1CCCC2=C1[C@H]1O[C@](c3ccsc3)(Cc3c1ccc1ccccc31)O2	.	-14%[14.2 µM]	.	.	.	.
CCn1c(SCC(=O)Nc2cc(C(C)(C)C)nn2-c2ccccc2)nnc1-c1cccs1	i	?	16µM*	-16%	?	0%
O=c1[nH]c(O)c(/C=C2/C=CC(c3cc(Cl)ccc3Cl)=N2)c(=O)[nH]1	i	?	32µM*	13%	13µM*	?
CCOC(=O)CSc1nc2ccccc2c(=O)n1-c1cccc(C)c1	-9%	0%[46.1 µM]	.	1%	2%[46.1 µM]	-11%
Cc1ccc(NC(=O)Cn2nnc(-c3ccccc3NC(=O)c3cccs3)n2)cc1	-19%	?	?	?	0.58µM*	-12%
COc1ccc2[nH]c3c(NCCCOC(C)C)ncnc3c2c1	-28%	?	11µM*	-17%	?	2%
Cc1cccc(N=C2Sc3nc4c(C)c(C)ccc4cc3CN2CCN2CCOCC2)c1	-11%	16µM*	13µM*	?	23µM*	-29%
O=C(CSc1nc2ccccc2[nH]1)N1CCN(c2ccc(F)cc2)CC1	-30%	-2%	-16%	-14%	-15%	?
CCCCN1CCC(COC(=O)c2cc(Cl)c(N)c3c2OCCO3)CC1	i	11µM*	-29%	-12%	.	0%
CC1=NC=CC2C1=Nc1ccccc12 (stereo not given)	.	-1%	.	.	.	.
CSc1nsc(SCc2cnc(C)nc2N)n1	22µM*	6%	12%	?	0%	-11%
O=C(NNc1c([N+](=O)[O-])cc(C(F)(F)F)cc1[N+](=O)[O-])c1ccco1	.	.	4%	.	.	32µM*
COc1ccccc1-c1ccnc(-n2ncc(C(=O)N(C)CCc3ccccn3)c2C)n1	-17%	.	.	2%	.	19%
CCN(CC)CCOC(=O)c1ccc(N/C=C(/C#N)c2nc(-c3ccc4c(c3)OCO4)cs2)cc1	-9%[7.34 µM]	?	10µM*	0%[7.34 µM]	15%	-22%
COc1ccc(-n2nc(C)c3c(C(F)(F)F)cc(-c4cccnc4)nc32)cc1	-15%	2%[46.1 µM]	.	-7%	-5%[46.1 µM]	-8%
CCCCN(C(=O)c1cccc2c(=O)c(C)c(-c3ccccc3)oc12)c1ccccc1	.	?	?	.	12µM*	?
CCOC(=O)c1c(NC(=O)c2ccc(S(=O)(=O)N(CC(C)C)CC(C)C)cc2)sc2c1CCN(C(=O)OCC)C2	-4%	.	.	-5%	17%[46.1 µM]	-3%
Cc1cc(N2CCOCC2)nc(NCc2ccccc2)n1	-27%	?	13µM*	?	-26%	.
Fc1cccc(NCCc2c[nH]c3ccccc23)n1	-29%	.	?	?	.	38%
SMILES	Vaccinia mCherry	MARV entry inh	HCV inh	VACV Venus inh	LASV entry inh	FMDV antiviral
Cc1cc(C)c(C)c(S(=O)(=O)N2CCC(C(=O)NNC(=O)c3ccccc3O)CC2)c1C	?	2%	7.1µM*	?	?	0%
COc1cc(-c2nc3ccccc3s2)ccc1O	-4%	1%	?	-3%	?	.
O=C(O)c1cccnc1C(=O)O	7%	?	0.71µM*	2%	38%	-13%
CCCN(C(=O)C1CC(=O)N(c2ccccc2C(C)CC)C1)C1CCS(=O)(=O)C1 (stereo not given)	-13%	-22%	33%	-4%	0%	-12%
COc1ccc(CNC(=O)CN2CCN(c3cccc(C)c3C)CC2)cc1	-3%	0%[46.1 µM]	3.2µM*	-5%	?	-23%
CCOC(=O)c1c(C)[nH]c(C(=O)N/N=C\c2ccccc2O)c1C	?	?	?	?	8.9µM*	12%
CCc1c(-c2cccc(OC)c2)ncn1Cc1cccc(-c2ccccc2)c1	-18%	.	.	?	.	32µM*
CCOc1ccc(C(=O)N(Cc2cc(OC)c(OC)c(OC)c2)c2ccccn2)cc1	-25%	?	.	?	-9%[46.1 µM]	?
CCCS(=O)(=O)NC(=O)C1(C)CCN(C(=O)c2ccc(SC(F)(F)F)cc2)C1 (stereo not given)	2%	.	.	-7%	.	-16%
CCC1(C2CCN(C(=O)c3cc4ccccc4o3)CC2)NC(=O)N(CCc2scnc2C)C1=O (stereo not given)	-18%	.	.	-10%	.	14%
O=C1CN(C(=O)c2ccc(S(=O)(=O)N3CCCCC3)cc2)C(c2ccc(F)cc2)c2cc(Br)ccc2N1 (stereo not given)	-25%	?	.	-21%	?	-21%
COc1cccc(C(=O)Nc2cc(NC(=O)c3ccco3)ccc2OC)c1	.	-21%	?	.	1%	11%
COc1cc(OC)c2nc(-c3cc4c(c(OC)c3)OCCN(Cc3cn(C)nc3C)C4)cc(C)c2c1	-16%	.	.	-4%	.	-12%
CN1CCCC(CC2Oc3ccccc3Sc3ccccc32)C1 (stereo not given)	?	?	11µM*	?	?	-8%
CSc1ccccc1C(=O)NCC1Cc2cccc(-c3ncccc3C)c2O1 (stereo not given)	i	.	.	-16%	.	-5%
COC(=O)C1=C(C)N(Cc2ccccc2)C(=NCc2cccc(C(F)(F)F)c2)N[C@H]1c1cccc(F)c1	?	.	?	13µM*	.	40µM*
